# “And” between values parts separate entries of the source, which are not always exact repeats. Identical values can stand only once. Inconclusive results are not listed. Where a call stands in place of a potency, no number is given. The source made the active and inactive calls. Unless noted, the call rests on the fitted dose curve; in most records, active means well fitted curve in the direction sought with a large enough effect; inconclusive means small, poorly fitted or top-dose-only effect, or another doubt; inactive means no such curve, though single readings can be large; an effect the other way counts as inactive or inconclusive.
# Tests used:
# [1] = Counterscreen qHTS for small molecule stabilizers of the endoplasmic reticulum resident proteome: GLuc-NoTag assay (AID 1508627); further: potency means the concentration at half of the fitted maximal effect
# In short: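 SH-SY5Y cells stably expressing constitutively secreted GLuc (no SERCaMP tag) were pre-incubated 5 h, treated with compound for 19 h, then 100 nM thapsigargin for 4 h at 37C; medium GLuc read by coelenterazine luminescence.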
# [2] = Confirmatory qHTS for small molecule stabilizers of the endoplasmic reticulum resident proteome: Secreted ER Calcium Modulated Protein (SERCaMP) assay (AID 1508628); further: series mostly up to about 76 µM; nearly all actives have a fitted effect of over 40% in size
# In short: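 SH-SY5Y cells stably expressing GLuc-SERCaMP, treated 16 h with compound (primary 1.53, 7.67, 38.3 uM; confirmation 11 concentrations, up to 76.6 uM), then 100 nM thapsigargin for 4 h. Secreted Gaussia luciferase in medium read by coelenterazine luminescence.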
# [3] = Cell Viability qHTS for small molecule stabilizers of the endoplasmic reticulum resident proteome (AID 1508629); conditions: cell viability counter-screen, 100 nM thapsigargin for final 4 h;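 further: human SH-SY5Y neuroblastoma cells carrying the GLuc-SERCaMP reporter; compound exposure about 46 h in total before the viability read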
# [4] = Primary qHTS for small molecule stabilizers of the endoplasmic reticulum resident proteome: Secreted ER Calcium Modulated Protein (SERCaMP) assay (AID 1508630)
# In short: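 GLuc-SERCaMP-expressing SH-SY5Y cells, pretreated 16 h with compound, are challenged with thapsigargin to empty ER calcium stores; after 4 h, coelenterazine is added directly to the medium and luminescence is imaged.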
# [5] = A High-Content qHTS Against Drug Library for the Identification of Small Molecules that Inhibit DYT1 Early Onset Primary Dystonia-Associated Cell Pathology (AID 1645839; calls by dose curve; further: series mostly up to about 46 µM)
# In short: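 Readout: %pathology, the punctate EGFP-TorsinA distribution from imaging, as the primary channel and cell count as the toxicity counterscreen. HEK293 Flp-In cells expressing delE TorsinA were induced with tetracycline and treated with compound for 48 h.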
# [6] = molecular target: Cytochrome P450 2D6 (Homo sapiens) (UniProt P10635); experiment: Cytochrome P450 family 2 subfamily D member 6 (CYP2D6) small molecule antagonists: luciferase biochemical (cell-free) qHTS assay (AID 1645840; active means well fitted curve in the direction sought with a large enough effect in the repeat runs; an effect the other way counts as inactive or inconclusive; further: nearly all actives have a fitted effect of over 55% in size; further: potency means the concentration at half of the fitted maximal effect)
# Cytochrome P450 2D6 (Homo sapiens), sequence (P10635 whole entry, looked up): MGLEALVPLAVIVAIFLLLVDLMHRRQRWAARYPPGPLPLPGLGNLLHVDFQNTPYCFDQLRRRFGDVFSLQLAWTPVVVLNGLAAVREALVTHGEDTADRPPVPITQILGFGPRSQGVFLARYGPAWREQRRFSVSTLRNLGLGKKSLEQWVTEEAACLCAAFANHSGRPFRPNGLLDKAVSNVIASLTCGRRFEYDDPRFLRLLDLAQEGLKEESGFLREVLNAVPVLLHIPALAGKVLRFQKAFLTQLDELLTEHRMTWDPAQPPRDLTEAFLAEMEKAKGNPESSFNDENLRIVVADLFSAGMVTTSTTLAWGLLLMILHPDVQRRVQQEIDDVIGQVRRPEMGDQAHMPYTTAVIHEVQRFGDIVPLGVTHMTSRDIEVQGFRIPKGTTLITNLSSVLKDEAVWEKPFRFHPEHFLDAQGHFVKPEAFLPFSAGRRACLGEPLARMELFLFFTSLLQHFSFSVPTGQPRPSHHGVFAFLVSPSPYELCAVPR
# In short: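 P450-Glo luminescent screen: recombinant CYP2D6 enzyme–proluciferin substrate mix preincubated with compound 10 min at room temperature, then NADPH regeneration added for 1 h at room temperature. Detection reagent added for 20 min; luciferin light read as relative luminescence units.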
# [7] = Primary qHTS for inhibitors of nuclear receptor binding SET domain protein 2 (NSD2) in an isogenic RCH-ACV NSD2 p.E1099K mutant (9B) (AID 1645876); further: nearly all actives have a fitted effect of over 70% in size; further: potency means the concentration at half of the fitted maximal effect
# [8] = Primary qHTS for inhibitors of nuclear receptor binding SET domain protein 2 (NSD2) in an RCH-ACV wild type WT cells (2C) (AID 1645877); further: nearly all actives have a fitted effect of over 70% in size; further: potency means the concentration at half of the fitted maximal effect
# [9] = molecular target: Cytochrome P450 2C9 (Homo sapiens) (UniProt P11712); experiment: Cytochrome P450 family 2 subfamily C member 9 (CYP2C9) small molecule antagonists: luciferase biochemical (cell-free) qHTS assay (AID 1645842; active means well fitted curve in the direction sought with a large enough effect in the repeat runs; an effect the other way counts as inactive or inconclusive; further: nearly all actives have a fitted effect of over 55% in size; further: potency means the concentration at half of the fitted maximal effect)
# Cytochrome P450 2C9 (Homo sapiens), sequence (P11712 whole entry, looked up): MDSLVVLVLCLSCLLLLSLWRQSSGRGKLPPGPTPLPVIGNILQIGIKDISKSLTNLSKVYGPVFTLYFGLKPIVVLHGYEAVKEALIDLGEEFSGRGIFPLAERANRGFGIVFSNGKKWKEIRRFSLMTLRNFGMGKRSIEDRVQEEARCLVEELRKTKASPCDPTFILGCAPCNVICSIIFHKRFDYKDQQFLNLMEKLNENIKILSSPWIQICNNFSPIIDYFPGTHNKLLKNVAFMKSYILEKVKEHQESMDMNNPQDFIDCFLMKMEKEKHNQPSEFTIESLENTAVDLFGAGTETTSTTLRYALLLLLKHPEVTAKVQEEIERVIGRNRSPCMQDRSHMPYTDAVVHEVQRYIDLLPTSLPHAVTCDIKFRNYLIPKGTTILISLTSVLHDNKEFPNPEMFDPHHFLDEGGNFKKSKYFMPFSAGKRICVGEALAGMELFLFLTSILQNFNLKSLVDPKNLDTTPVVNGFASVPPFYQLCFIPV
# In short: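 Luminescence, after 20 min with luciferin detection reagent, reflected CYP2C9 turnover during a 1 h NADPH-driven reaction at 37C. Enzyme-substrate mix contained 0.4% bovine serum albumin and was preincubated with compound 10 min at room temperature.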
# [10] = molecular target: Cytochrome P450 3A4 (Homo sapiens) (UniProt P08684); experiment: Cytochrome P450 family 3 subfamily A member 4 (CYP3A4) small molecule antagonists: luciferase qHTS assay (AID 1645841; active means well fitted curve in the direction sought with a large enough effect in the repeat runs; an effect the other way counts as inactive or inconclusive; further: nearly all actives have a fitted effect of over 45% in size)
# Cytochrome P450 3A4 (Homo sapiens), sequence (P08684 whole entry, looked up): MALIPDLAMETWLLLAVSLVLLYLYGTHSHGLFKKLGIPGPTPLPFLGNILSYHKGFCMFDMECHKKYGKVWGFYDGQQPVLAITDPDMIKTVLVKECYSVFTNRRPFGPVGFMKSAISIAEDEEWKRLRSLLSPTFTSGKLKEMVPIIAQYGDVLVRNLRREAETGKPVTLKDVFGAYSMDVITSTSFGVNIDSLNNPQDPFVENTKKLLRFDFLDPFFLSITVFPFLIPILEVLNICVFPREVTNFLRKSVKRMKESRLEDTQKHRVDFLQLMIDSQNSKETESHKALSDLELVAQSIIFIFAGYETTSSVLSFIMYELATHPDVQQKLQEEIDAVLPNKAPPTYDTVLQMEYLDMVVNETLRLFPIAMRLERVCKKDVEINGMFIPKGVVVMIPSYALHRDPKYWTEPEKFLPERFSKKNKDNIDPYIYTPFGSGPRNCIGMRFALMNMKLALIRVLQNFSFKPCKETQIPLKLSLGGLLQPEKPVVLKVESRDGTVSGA
# In short: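 P450-Glo CYP3A4 enzyme with proluciferin substrate was preincubated with DMSO-dissolved compounds for 10 min at room temperature. NADPH regeneration solution started a 1 h reaction. Detection reagent stopped it, and luminescence was read after 20 min.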
# [11] = molecular target: N-terminal Xaa-Pro-Lys N-methyltransferase 1 (Homo sapiens) (UniProt Q9BV86); experiment: Confirmatory qHTS for Inhibitors of N-terminal methyltransferase 1 (NTMT1): MTaseGlo Assay (AID 1645874);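 further: luminescence from SAH made as NTMT1 methylates SPKRIA peptide using SAM; series mostly up to about 100 µM; nearly all actives have a fitted effect of over 65% in size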
# N-terminal Xaa-Pro-Lys N-methyltransferase 1 (Homo sapiens), sequence (Q9BV86 whole entry, looked up): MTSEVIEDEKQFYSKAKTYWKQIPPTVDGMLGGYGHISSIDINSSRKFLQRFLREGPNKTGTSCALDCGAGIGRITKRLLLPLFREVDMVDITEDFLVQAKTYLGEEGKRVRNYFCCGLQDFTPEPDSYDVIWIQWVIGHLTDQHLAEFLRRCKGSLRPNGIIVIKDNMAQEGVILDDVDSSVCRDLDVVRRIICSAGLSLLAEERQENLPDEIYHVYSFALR
# In short: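 Preincubation of NTMT1 (125 nM) plus SAM (100 uM) with test compounds lasted 15 min; methylation of 1 uM SPKRIA then proceeded 30 min in the dark at room temperature. Luciferase signal reported SAH produced.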
smiles,measurement,setting,value
CC(=O)SC[C@@H](C)C(=O)N1CCC[C@H]1C(=O)N[C@@H](Cc1ccccc1)C(=O)O,Potency,[1],inactive
same,outcome,[2],inactive
same,max response,[3],10.6% (inactive)
same,Potency,[4],inactive
same,Potency,[5],inactive
same,Potency,[6],inactive
same,Potency,[7],inactive
same,Potency,[8],inactive
CCCCc1nc2cc(C=CC(=O)NO)ccc2n1CCN(CC)CC,Potency,[4],inactive
same,Potency,[6],12 µM (active)
Cc1nc2ccc(CN(C)c3ccc(C(=O)N[C@@H](CCC(=O)O)C(=O)O)s3)cc2c(=O)[nH]1,Potency,[4],inactive
same,Potency,[5],inactive
same,Potency,[6],inactive
same,Potency,[9],inactive
same,Potency,[7],53.1 nM (active) and 33.2 nM (active)
same,Potency,[8],59.6 nM (active) and 23.5 nM (active)
CC1(C)O[C@@H]2C[C@@H]3[C@H]4C[C@@H](F)C5=CC(=O)C=C[C@]5(C)[C@@]4(F)[C@@H](O)C[C@]3(C)[C@]2(C(=O)CO)O1,Potency,[4],inactive
CCCCN1CCC(CNC(=O)c2c3n(c4ccccc24)CCCO3)CC1,Potency,[4],inactive
CC(C)c1noc(N2CCC(COc3ccc(-c4ccc(S(C)(=O)=O)cc4)nc3)CC2)n1,Potency,[4],inactive
same,Potency,[6],inactive
COc1cc(=C2C=c3ccccc3=N2)[nH]c1=Cc1[nH]c(C)cc1C,Potency,[4],inactive
CC1(C)OC2=C(C(=O)c3ccccc3C2=O)[C@H](NCc2ccccc2)[C@H]1O,Potency,[4],inactive
Cn1c2ccccc2c2c3c(c4c5ccccc5n(CCC#N)c4c21)CNC3=O,Potency,[4],inactive
Cc1cccc(C=NNc2cc(N3CCOCC3)nc(OCCc3ccccn3)n2)c1,Potency,[4],inactive
COc1cc2ncnc(Nc3ccc(F)c(Cl)c3)c2cc1NC(=O)C=CCN1CCCCC1,Potency,[4],inactive
O=C(C=Cc1cccc(S(=O)(=O)Nc2ccccc2)c1)NO,Potency,[4],inactive
COc1ccc(C=Cc2cc(OC)c(OC)c(OC)c2)cc1O,Potency,[4],inactive
O=C(O)CO.[NH2-].[NH2-].[Pt+2],Potency,[4],inactive
CC1=C(CO)C(=O)O[C@@H]([C@@H](C)[C@H]2CC[C@H]3[C@@H]4C[C@H]5O[C@]56[C@@H](O)C=CC(=O)[C@]6(C)[C@@H]4CC[C@]23C)C1,Potency,[4],inactive
CC[C@H]1CN2CCc3cc(OC)c(OC)cc3[C@H]2C[C@@H]1C[C@@H]1NCCc2cc(OC)c(OC)cc21,Potency,[4],inactive
CC=CC1=C(C(=O)O)N2C(=O)[C@H](NC(=O)[C@H](N)c3ccc(O)cc3)[C@@H]2SC1,Potency,[4],inactive
C=C1C(=CC=C2CCCC3(C)[C@@H]([C@H](C)C=CC=CC(O)(CC)CC)CC[C@@H]23)C[C@@H](O)C[C@@H]1O (stereo partly specified),Potency,[4],inactive
C[C@H]1C[C@@H]2[C@@H]([C@@H](O)C[C@@]3(C)[C@H]2CC[C@]3(O)C(=O)CO)[C@@]2(C)C=CC(=O)C=C12,Potency,[4],inactive
Nc1ccc(S(=O)(=O)Nc2ncccn2)cc1,Potency,[4],inactive
same,Potency,[6],inactive
same,outcome,[10],inactive
same,Potency,[9],inactive
CCOc1cc2ncc(C#N)c(Nc3ccc(F)c(Cl)c3)c2cc1NC(=O)C=CCN(C)C,Potency,[4],inactive
COC(=O)C[C@](O)(CCCC(C)(C)O)C(=O)O[C@@H]1C(OC)=C[C@]23CCCN2CCc2cc4c(cc2[C@H]13)OCO4,Potency,[4],inactive
COc1ccc(-c2cc3c(C)nc(N)nc3n(C3CCC(OCCO)CC3)c2=O)cn1 (stereo unspecified),Potency,[4],inactive
same,Potency,[6],inactive
same,Potency,[9],5.35 µM (active) and 4.25 µM (active)
same,Potency,[11],inactive
same,Potency,[7],20.5 nM (active) and 41.7 nM (active)
CCC[C@H](NC(=O)C(C#N)=Cc1cccc(Br)n1)c1ccccc1,Potency,[4],inactive
Cc1[nH]c2ccccc2c1CCNCc1ccc(C=CC(=O)NO)cc1,Potency,[4],inactive
CCCNC(=O)Nc1ccc(Oc2ncnc3cc(OC)c(OC)cc23)cc1Cl,Potency,[4],inactive
same,Potency,[6],inactive
same,Potency,[9],inactive
COc1cc(C(C)C)c2c(c1)S(=O)(=O)N(COc1cc(=O)n3cccc(OCCN4CCCCC4)c3n1)C2=O,Potency,[1],39.8 µM (active)
same,outcome,[2],inactive
same,Potency,[4],inactive
same,Potency,[7],14.8 µM (active)
same,Potency,[8],10.5 µM (active)
COc1ccc(CC2SC(=O)NC2=O)cc1C(=O)NCc1ccc(C(F)(F)F)cc1 (stereo unspecified),Potency,[4],inactive
COC(=O)[C@]12CCC(C)(C)C[C@@H]1[C@@H]1C(=O)C=C3[C@@]4(C)C=C(C#N)C(=O)C(C)(C)[C@@H]4CC[C@@]3(C)[C@]1(C)CC2,Potency,[4],inactive
Cc1cc(Nc2cc(N3CCN(C)CC3)nc(C=Cc3ccccc3)n2)n[nH]1,Potency,[4],inactive
CNC(=O)c1c(F)cccc1Nc1nc(Nc2cc3c(cc2OC)CCN3C(=O)CN(C)C)nc2[nH]ccc12,Potency,[4],inactive
same,Potency,[6],inactive
same,Potency,[9],0.425 µM (active)
same,Potency,[7],5.15 µM (active) and 7.42 µM (active)
same,Potency,[8],3.25 µM (active) and 5.9 µM (active)
Cc1[nH]nc2ccc(-c3cncc(OC[C@@H](N)Cc4ccccc4)c3)cc12,Potency,[4],inactive
same,Potency,[6],0.674 µM (active)
same,Potency,[9],9.52 µM (active)
same,Potency,[7],325 nM (active) and 263 nM (active)
same,Potency,[8],326 nM (active) and 186 nM (active)
COc1cc2nccc(Oc3ccc(NC(=O)C4(C(=O)Nc5ccc(F)cc5)CC4)cc3)c2cc1OC,Potency,[4],inactive
same,Potency,[6],inactive
same,Potency,[9],2.68 µM (active)
same,Potency,[7],3.65 µM (active) and 5.25 µM (active)
same,Potency,[8],4.09 µM (active) and 4.68 µM (active)
Cc1cnc(Nc2ccc(F)cc2Cl)nc1-c1c[nH]c(C(=O)N[C@H](CO)c2cccc(Cl)c2)c1,Potency,[4],inactive
same,Potency,[6],8.49 µM (active)
same,Potency,[9],3.38 µM (active)
same,Potency,[7],2.9 µM (active) and 18.6 µM (active)
same,Potency,[8],3.65 µM (active) and 14.8 µM (active)
CS(=O)(=O)c1ccc(-c2cnc(N)c(C(=O)Nc3ccccc3)n2)cc1,Potency,[4],inactive
same,Potency,[6],inactive
same,Potency,[9],12 µM (active)
same,Potency,[7],2.63 µM (active)
O=C(Nc1ncc(-c2cc(C(F)F)nn2-c2c(Cl)cccc2Cl)s1)C1CC1,Potency,[4],inactive
same,Potency,[6],10.7 µM (active)
same,Potency,[9],6.74 µM (active)
same,Potency,[7],0.934 µM (active)
same,Potency,[8],0.417 µM (active)
